Bioassay records as filed in PubChem.
A selection: hits, their analogues and other compounds. The true share with any hit is near 6.6%.
KB-3-1 tox – KB-3-1 parental cell cytotoxicity | KB-3-1 viability, CellTiter-Glo ATP luminescence, 72 h | Potency, µM (highest dose often 46.1 µM), usual class: cytotoxic | hit rate 1.4% among 400,000 | AID 1347075; further: nearly all actives have a fitted effect of over 60% in size
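Cytotoxicity in the drug-sensitive parental line KB-3-1 was scored as loss of CellTiter-Glo luminescence following 72 h incubation with compound. Values come from curve fitting of normalized concentration-response data.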
TGFb inhibitor – inhibitors of TGF-b signaling; HepG2 CAGA-GFP TGF-b/SMAD3 reporter, GFP fluorescence, 18 h; TGF-beta stimulated, 500 pg/mL final; Potency, µM (titrated, usually from 46.1 µM), usual class: inhibitors; hit rate 1.2% among 410,000; further: nearly all actives have a fitted effect of over 65% in size
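HEPG2 CAGA-GFP reporter cells (1000/well, DMEM with 1% FBS) received compounds, then recombinant TGF-beta at 500 pg/mL final for 18 hours at 37 degrees C. Per-cell GFP summed per well was normalised to unstimulated and stimulated DMSO controls before curve fitting.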
HT1080NT lethal – kills 2HG-producing HT-1080-NT fibrosarcoma cells | HT-1080-NT fibrosarcoma viability, CellTiter-Glo ATP luminescence, 48 h | Potency, µM (highest dose often 46.1 µM), hits mostly cytotoxic | hit rate 1.6% among 360,000 | AID 686970;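 further: NT is the 2HG producing partner of a matched IDH1 knockdown line; nearly all actives have a fitted effect of over 55% in size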
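A 48-hour cytotoxicity screen used HT-1080-NT cells plated 2 hours before compound delivery. ATP-based CellTiter-Glo luminescence measured viability, normalized to DMSO and no-cell controls.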
HepG2 viability – HepG2 cytotoxicity, counter-screen for TGF-b inhibitors | HepG2 CAGA-GFP viability, ATP luminescence, 18 h | hit rate 0.76% among 410,000 | Potency, µM (top dose mostly 46.1 µM), actives largely listed as cytotoxic
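HepG2 CAGA-GFP cells (1000/well, DMEM with 1% FBS) received compound, then TGF-beta at 500 pg/mL final, and were incubated 18 hours at 37 degrees C. Viability was read by CellTiter-Glo luminescence. Media-only wells were set as complete cell-killing and DMSO as no toxicity.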
KB-V1 MDR tox – kills drug-selected multidrug resistant KB-V1 cells; KB-V1 MDR cells viability, CellTiter-Glo, 72 h; AID 1347076; Potency, µM (series often up to 46.1 µM), hits mostly cytotoxic; hit rate 3.4% among 400,000; further: nearly all actives have a fitted effect of over 60% in size
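Cytotoxicity via CellTiter-Glo luminescence after 72 h compound exposure at 37 degrees C. Cells: drug-selected KB-V1 line, DMEM phenol-red free plus 10% FBS. Compounds tested at multiple concentrations; normalized data fitted to concentration-effect curves.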
HT1080 IDH1KD tx – HT-1080 IDH1 knockdown cell toxicity (counter line) | hit rate 2% among 360,000 | AID 686971 | HT-1080 IDH1 knockdown viability, ATP luminescence, 48 h | Potency, µM (series often up to 46.1 µM), usual class: cytotoxic
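Viability of IDH1-knockdown HT-1080 fibrosarcoma cells was assessed by CellTiter-Glo after 48 h at 37 °C with titrated compound; concentration-effect curves were classified by fit quality and response size.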
Hits are given with their value; 0 = inactive; ? = inconclusive; - = not tested or not shown. The call rests on the fitted dose curve; in most records, active means well fitted curve in the direction sought with a large enough effect; inconclusive means small, poorly fitted or top-dose-only effect, or another doubt; inactive means no such curve, though single readings can be large; an effect the other way counts as inactive or inconclusive.

SMILES	KB-3-1 tox	TGFb inhibitor	HT1080NT lethal	HepG2 viability	KB-V1 MDR tox	HT1080 IDH1KD tx
COc1cccc(-c2nc3c(C#N)c[nH]n3c2NC2CCCC2)c1OC	0	0	-	0	0	-
Cc1cc(=O)[nH]c(SCc2csc(-c3ccccc3)n2)n1	0	0	0	0	23.1µM	0
COc1ccc(NC(=O)CN(C)C(=O)c2cc(-c3cccs3)nn2-c2ccccc2)cc1	0	0	0	0	?	0
Cc1cc2[nH]c3c4ccccc4nc(C)c3c2cc1C	10.3µM	12.6µM	14.6µM	17.8µM	?	?
CS(=O)(=O)Nc1cccc(-c2cc(NC=O)c3ncc(-c4ccc(F)c(Cl)c4)n3c2)c1	?	?	?	0	?	?
CSc1ccc(-c2nc(CSCC(=O)NC3CC3)c(C)o2)cc1	0	0	0	0	0	0
COc1cccc(Cn2c(=O)n(-c3ccc(C)c(F)c3)c(=O)c3sc4ccccc4c32)c1	0	0	-	0	0	-
Nc1ncnc2c1nc(Cl)n2[C@@H]1O[C@H](CO)[C@@H](O)[C@@H]1O	?	?	-	0	0	-
CC1=C(C(=O)OCC2CCCCC2)C(c2ccc(Cl)cc2)CC(=O)N1 (stereo not drawn)	0	?	-	13µM	?	-
CCN1C(=O)C(c2ccc(O)cc2)(c2ccc(O)cc2)c2ccccc21	0	0	0	0	0	0
Cc1cc(S(=O)(=O)NCCc2csc(-c3cccc(F)c3)n2)ccc1F	?	?	-	13µM	0	-
c1ccc(CNc2ncnc3c2cnn3-c2ccccc2)cc1	5.2µM	0	?	0	2.6µM	?
COc1ccccc1N1CCN(C(=O)c2cc(-c3ccc4c(c3)OCO4)on2)CC1	0	0	0	0	16µM	0
O=C(O/N=C\c1ccc(N2CCCCC2)c([N+](=O)[O-])c1)c1cccc(Cl)c1	?	0	0	0	?	0
COc1ccc(S(=O)(=O)NCCc2csc3nc(-c4ccc(Cl)cc4)nn23)cc1C	-	0	-	0	-	-
CCOC(=O)c1ccc(NC(=O)CSc2ncc(S(=O)(=O)c3ccc(C)c(Cl)c3)c(=O)[nH]2)cc1	0	0	-	0	0	-
CCN1CCN(c2nc3c(S(=O)(=O)c4ccc(Br)cc4)nnn3c3ccsc23)CC1	-	0	-	0	-	-
N#C/C(=C(/O)c1ccc2c(c1)OCO2)c1nc2cc(C(F)(F)F)ccc2s1	14.6µM	?	?	0	?	?
C/C(=N\Nc1ccccn1)c1ccc(C(C)C)cc1	0	12.6µM	0	0	?	0
O=[N+]([O-])c1cc(-c2nc(-c3ccccc3)no2)ccc1NCc1cccnc1	0	?	-	0	0	-
C=CCn1c2ccccc2c2nnc(SCCN3CCCCC3)nc21	?	0	0	0	0	0
COc1cccc(CNc2ncc(-c3ccc(Br)cc3)n2C)c1	-	0	-	0	-	-
COc1ccccc1NC(=O)CN1CCOCC1	0	0	0	7.9µM	0	0
CCN1CCN(Cc2ccc(NC(=O)c3cc(NC(=O)c4cnn(-c5ccccc5)c4N)cc(OC)c3)cc2C(F)(F)F)CC1	0	?	?	0	0	18.4µM
Cc1ccc(S(=O)(=O)N2CCN(CC(=O)Nc3ccc([N+](=O)[O-])cc3)CC2)cc1C	0	0	0	0	18µM	0
SMILES	KB-3-1 tox	TGFb inhibitor	HT1080NT lethal	HepG2 viability	KB-V1 MDR tox	HT1080 IDH1KD tx
CCn1c(CCNC(=O)c2ccc(OC)cc2)nnc1SCc1ccc(Cl)c(Cl)c1	?	?	0	0	4.61µM	0
COc1ccc(C(C)=O)cc1CSc1nnc(Nc2ccccc2)s1	?	0	?	0	8.2µM	?
Cc1ccc(NC(=S)NNC(=S)Nc2cccc(C(F)(F)F)c2)cc1	0	0	0	0	0	?
CCOC(=O)Cc1csc(NC(=O)CSc2nc(N)c3c(C)c(C)sc3n2)n1	0	0	?	0	8.2µM	0
CCOC(=O)N1CCN(S(=O)(=O)c2ccc(OCC)cc2)CC1	0	0	0	0	16.4µM	0
O=C1[C@H](Cc2ccccc2)NCCCC[C@H](c2ccc(Cl)cc2)N1Cc1ccccc1	?	?	?	0	?	?
Cc1oc(-c2cccc3ccccc23)nc1CN1CCN(c2ncnc3ccccc23)CC1	?	0	?	0	?	?
COc1ccc(-c2noc(-c3ccccc3C(=O)NCc3ccco3)n2)cc1OC	0	0	0	0	3.7µM	0
Cc1ccc(S(=O)(=O)N2CCN(C(C)C(=O)Nc3ccccc3-c3ccccc3)CC2)cc1 (stereo not drawn)	0	0	0	0	3.66µM	0
CCOc1ccc(NC(=O)c2cc3ccccc3cc2OC)cc1	?	0	?	0	?	23µM
Cc1c(Cl)cccc1N=Cc1ccc([N+](=O)[O-])s1	0	?	12.6µM	0	0	10µM
CCCSc1nn2c(=O)c3ccccc3nc2s1	0	0	0	0	0	0
C/C(=N/Nc1cc(-c2ccccc2)nc(-c2ccccc2)n1)c1ccc(O)cc1	?	?	0	0	18µM	?
Cc1cc(C)n2c(NC3CCCCC3)c(CC(C)C)nc2n1	0	-	0	-	0	0
CCCCCCCC(=O)N/N=C/c1ccc([N+](=O)[O-])o1	0	?	0	0	?	0
COc1ccc(NC(=O)C2Cc3c(-c4cccc(F)c4)ccnc3O2)cc1 (stereo not drawn)	?	0	0	0	?	?
CCC(=O)N1CCc2cc(CNS(=O)(=O)c3ccc(CC(C)C)cc3)ccc21	-	?	-	0	-	-
CCOC(=O)c1c(-c2ccccc2)oc2ccc(OCC(O)CN(C)C)cc12 (stereo not drawn)	?	14µM	26µM	18µM	?	15µM
CCCCc1c(-c2ccccc2OC)ncn1Cc1cccc(-c2ccccc2)c1	?	-	20.6µM	-	14.6µM	?
CCCOCc1cc(CN2CCN(c3ccccc3OC)CC2)c(O)c2ncccc12	-	2µM	-	11.2µM	-	-
O=C(NC1CCCCC1)N1CCCC(c2nc(-c3ccc(S(=O)(=O)N4CCCC4)cc3)no2)C1 (stereo not drawn)	?	0	0	0	3.7µM	0
O=C(CN1CCCCCCC1)N/N=C/c1ccc([N+](=O)[O-])o1	0	13µM	0	20µM	0	0
CC(O)CNC(=O)C(=O)Nc1c2c(nn1-c1ccc(Cl)cc1)CSC2 (stereo not drawn)	0	0	-	0	0	-
O=c1c2ccccc2sn1-c1ccc(F)cc1	0	10µM	?	0	0	0
